A selection: hits, their analogues and other compounds. The true share with any hit is near 2.2%.
CCT chaperon mod – changes cytosolic chaperonin activity | purified chaperonin ATPase assay, HTRF ADP detection, 30 min | activity change, % (concentration not given with the values), hits read low | hit rate 0.3% among 360,000 | AID 651819; in the data active means activity change below about -30%; further: on the % scale 0 is the no-effect control and ±100 the full control effect
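First, chaperonin was dispensed at 40 nM or 20 nM final depending on batch activity. Next, compounds were pinned at 76 uM and ATP added at 10 uM. After 30 min at 37 °C, ADP detection reagents ran 30 min at ambient temperature.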
MmCpn inh – M. maripaludis TRiC chaperonin inhibition | Potency, µM (top dose mostly 76.9 µM), for the others: at the highest dose activity, negative = inhibition, hits mostly inhibitors | AID 504842 | purified Mm-Cpn ATPase, ADP Transcreener TR-FRET | hit rate 0.031% among 330,000; further: potency means the concentration at half of the fitted maximal effect; on the % scale 0 is the no-effect control and ±100 the full control effect; nearly all actives have a fitted effect of over 80% in size
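Inhibition of chaperonin ATP hydrolysis is measured as reduced ADP production, detected by competitive TR-FRET in which signal falls with ADP. Final enzyme 25 nM and ATP 10 uM, reacted 30 min at 37°C.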
GLP-1R inv ag – inverse agonists of human GLP-1 receptor | P43220 | HEK293 GLP-1R CRE-luciferase, luminescence, 24 h; GLP-1R form is constitutively active | Potency, µM (titrated, usually from 38.3 µM), for inactives: top-dose activity change, negative = inhibition, usual class: inhibitors | hit rate 1.6% among 410,000 | AID 624417; further: potency means the concentration at half of the fitted maximal effect; on the % scale 0 is the no-effect control and ±100 the full control effect; nearly all actives have a fitted effect of over 55% in size
Target sequence (P43220 whole entry, looked up): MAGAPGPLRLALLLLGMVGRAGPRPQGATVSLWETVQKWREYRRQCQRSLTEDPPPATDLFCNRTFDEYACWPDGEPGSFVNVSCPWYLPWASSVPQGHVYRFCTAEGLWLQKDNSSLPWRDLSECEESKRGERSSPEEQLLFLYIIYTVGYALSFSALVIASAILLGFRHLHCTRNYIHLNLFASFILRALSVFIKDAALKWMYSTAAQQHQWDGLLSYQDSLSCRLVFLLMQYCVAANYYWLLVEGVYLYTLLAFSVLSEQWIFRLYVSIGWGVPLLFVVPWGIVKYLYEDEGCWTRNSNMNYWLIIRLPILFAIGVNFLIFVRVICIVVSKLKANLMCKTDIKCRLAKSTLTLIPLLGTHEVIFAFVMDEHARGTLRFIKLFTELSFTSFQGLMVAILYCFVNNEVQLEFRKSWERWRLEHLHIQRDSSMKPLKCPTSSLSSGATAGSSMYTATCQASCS
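Readout was luciferase luminescence, measured 12 min after detection reagent at room temperature. Beforehand, GLP-1R reporter HEK293 cells had sat 12 h, then received compounds for 24 hr at 37 deg C.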
GLP1R cytotox – cytotoxicity in counter-screen for GLP-1R inverse agonists. Potency, µM (highest dose often 38.3 µM), inactives show top-dose activity change, negative = inhibition, most hits filed as inhibitors. HEK293 cAMP-luciferase reporter cells, luminescence, 24 h. AID 624418. hit rate 0.13% among 410,000;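 further: loss of luciferase light is scored as toxicity; potency means the concentration at half of the fitted maximal effect; on the % scale 0 is the no-effect control and ±100 the full control effect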
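Luminescence readout: signal drop marks cytotoxicity. Plated cells grew 12 h at 37 °C, 5% CO2, received 23 nL compound for 24 h, then got luciferase reagent, read after 12 min at RT.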
uPA generation – cell surface uPA generation inhibition; cell surface uPA generation assay, qHTS; Potency, µM (highest dose often 38.3 µM), for the others: at the top dose activity change, negative = inhibition, usual class: inhibitors; hit rate 0.31% among 330,000; active means well fitted inhibition curve with a large enough effect; inconclusive means small, poorly fitted or top-dose-only effect; inactive means no such curve, though single readings can be large or run the other way; tested in mouse RAW 264.7 cells; further: potency means the concentration at half of the fitted maximal effect; on the % scale 0 is the no-effect control and ±100 the full control effect; nearly all actives have a fitted effect of over 55% in size
GLP-1R agonist – GLP-1 receptor (human) agonism | P43220 | HEK293 GLP-1R CRE-luciferase, luminescence, 4-6 h; cells express a hypersensitive GLP-1R form | Potency, µM (doses to about 45.6 µM), for inactives: top-dose activation, hits mostly activators | hit rate 0.007% among 380,000; further: potency means the concentration at half of the fitted maximal effect; % of control where 0% means no effect
Active calls of the source: *; u = inconclusive; x = no result given. Unless noted, the call rests on the fitted dose curve; in most records, active means well fitted curve in the direction sought with a large enough effect; inconclusive means small, poorly fitted or top-dose-only effect, or another doubt; inactive means no such curve, though single readings can be large; an effect the other way counts as inactive or inconclusive.

SMILES	CCT chaperon mod	MmCpn inh	GLP-1R inv ag	GLP1R cytotox	uPA generation	GLP-1R agonist
COC(=O)c1sc(-c2ccccc2)cc1NC(C)=O	-2.2	-12.4%	0.8%	0.5%	-12.8%	17.2%
COc1cc(C2C(C#N)=C(N)N(Nc3ccccc3)C3=C2C(=O)CC(C)(C)C3)ccc1OCc1ccccc1 (centres undefined)	0.7	-3.8%	3.16µM*	14.1%	-5.2%	-13.8%
CCOc1ccc2nc(Cl)c(C3CC(c4ccc(C)cc4)=NN3C(=O)CCCC(=O)O)cc2c1 (centres undefined)	x	x	8.0%	-7.3%	x	x
O=C(Cn1cc2c(n1)CCCC2)NCCCN1CCN(c2ccccc2F)CC1	-46.3*	1.4%	-28.9%	-2.3%	8.3%	-0.5%
Cc1cccc(N(C)S(=O)(=O)c2ccc(-c3cc(C)no3)s2)c1	2.3	-0.6%	1µM*	-10.5%	u	9.5%
Cc1ccc(C)c(N2CCN(C(=O)c3c(C)oc4nc(C)nc(N5CCOCC5)c34)CC2)c1	x	x	-0.8%	9.5%	x	x
CCn1ccnc1CN(C)Cc1cn(-c2cccc(C)c2)nc1-c1cccc(F)c1	-2.7	-1.4%	12.6µM*	u	u	-3.2%
COc1ccc2c(c1)N(C)/C(=C/c1cccc[n+]1C)S2	-1.5	-0.6%	u	21.4%	7.94µM*	-2.7%
C[C@]12C(=O)N(c3ccc(F)cc3)C(=O)N1[C@H]1c3ccccc3OC[C@@H]1[C@H]2c1ccccc1	-1.3	-3.4%	u	-18.5%	1.0%	-4.7%
CSc1cccc(NC(=S)N(CCC(C)C)C2CCN(C(C)C)CC2)c1	0.9	2.3%	8.91µM*	u	-2.3%	-2.3%
S=C(Nc1ccc(Oc2ccccc2)cc1)NC1CCCCCC1	1.6	1.7%	10µM*	u	9.9%	-4.2%
c1cncc(-c2nc(N3CCOCC3)c3c4c(sc3n2)CCC4)c1	-17.5	-6.8%	110.2%	-4.5%	1.6%	10.0%
Clc1ccc(-c2cn3ccccc3n2)cc1	-2.4	-5.8%	u	-2.6%	8.91µM*	-1.8%
CCc1ccc(CN(C(=O)Nc2cccc(Cl)c2)c2ccccn2)cc1	x	x	u	-5.9%	x	x
Cc1ccc(C)c(C(C)NC(=O)C2CCCC2)c1 (centres undefined)	-0.8	u	-18.5%	5.7%	2.5%	-6.2%
CN(C)c1ccc(C(=O)Nc2nc3c(s2)CCCC3)cc1	0.2	-5.6%	11.2µM*	-2.4%	u	-0.9%
Cc1ccc2ccc(C(Nc3ccccc3)c3ccc(C(C)C)cc3)c(O)c2n1 (centres undefined)	x	x	3.55µM*	-5.7%	x	x
CCCCNC(=O)c1cn(CC(C)C)c(=O)c2c1c1ccccc1n2C	-0.5	1.1%	-6.9%	2.2%	-11.5%	0.8%
CC(Nc1nc(-c2ccncc2)nc2ccccc12)c1ccccc1 (centres undefined)	-2.6	0.9%	7.08µM*	10.9%	-11.8%	u
CC(C)Cc1nnc(NC(=O)c2cccc(S(=O)(=O)N3CCOCC3)c2)s1	-59.3*	u	-12.7%	-17.5%	-16.1%	-0.7%
COc1cc(NC(=O)c2ccc(S(=O)(=O)N(C)c3ccccc3OC)cc2)cc(OC)c1	0.6	-1.0%	7.94µM*	-9.0%	-2.2%	2.8%
Cc1cc(C)c2sc(N(CCN(C)C)C(=O)c3c(F)cccc3F)nc2c1	0.6	1.1%	7.08µM*	-14.3%	-2.2%	12.1%
CC(C)C[C@H](NC(=O)OC(C)(C)C)c1nnc(SCc2ccccc2)o1	-4.1	-3.5%	8.91µM*	1.7%	6.0%	0.4%
O=C(CSCc1ccc(F)cc1)N1CCc2c([nH]c3ccccc23)C1c1ccccc1 (centres undefined)	x	x	7.94µM*	-8.0%	x	x
COc1ccc(/C=C2\CCCc3c2nc2ccccc2c3C(=O)O)cc1OC	x	-5.1%	x	x	x	x
SMILES	CCT chaperon mod	MmCpn inh	GLP-1R inv ag	GLP1R cytotox	uPA generation	GLP-1R agonist
O=C(Nc1ccccc1C(=O)Nc1nnc(C(F)(F)F)s1)c1ccccc1	0.3	0.0%	u	3.16µM*	-10.7%	-5.8%
Cc1ccccc1OCC(=O)N1N=C(C(F)(F)F)CC1(O)C(C)(C)C (centres undefined)	-2.2	3.1%	8.91µM*	u	3.2%	-19.1%
CCn1cc2c(n1)-c1c(oc(C(=O)Nc3cccc(C(F)(F)F)c3)c1C)CC2	x	x	1.9%	2.5%	x	x
O=C(CN(Cc1ccccc1)S(=O)(=O)c1ccccc1)N/N=C/c1ccc2c(c1)OCO2	2.7	-7.6%	30.2%	u	6.6%	5.9%
COc1cccc(-n2cc(C(=O)Nc3cccc(C(F)(F)F)c3)c3ccccc3c2=O)c1	x	x	-7.8%	-3.9%	x	x
CC1=Nc2nc(N3CCCCCC3)c(C#N)c3c4c(nc(c23)N1)N(c1ccc2ccccc2c1)C(=O)C4	0.7	x	0.501µM*	4.5%	14.1%	-6.4%
CC(=O)c1ccc(S(=O)(=O)N(C)CC(=O)Nc2cc(C)on2)cc1	-3.6	-3.7%	22.6%	13.3%	0.8%	-16.8%
COc1ccc(Nc2nc(-c3cccs3)cs2)c(OC)c1	-0.9	-12.6%	-1.5%	5.6%	2.4%	-0.7%
O=C(NCc1cccc(Cl)c1)C1CCCN(c2ncnc3onc(-c4ccc(F)cc4)c23)C1 (centres undefined)	x	x	u	-10.1%	x	x
CC(C)(C)C1CCC(=NNc2nc3ccccc3[nH]2)CC1 (centres undefined)	-2.8	-1.5%	u	-25.0%	-3.2%	9.8%
O=C(Nc1cccc(C(F)(F)F)c1)Oc1ccc(Cl)c2cccnc12	1.2	1.3%	12.6µM*	0.0%	4.3%	-0.7%
CC(C)(CC(=O)NCc1ccc(Cl)cc1Cl)CC1=NS(=O)(=O)c2ccccc2N1	x	x	8.91µM*	u	x	-2.8%
CN(C)CCN1C(=O)c2cccc3cc([N+](=O)[O-])cc(c23)C1=O	0.9	x	1.78µM*	u	-10.0%	-18.9%
CCOc1ccc(NC(=O)NCc2ccc3c(c2)CCN3C(C)=O)cc1	x	x	28.8%	-6.7%	x	x
COC(=O)c1c(NC(=O)CSc2nnnn2-c2ccccc2)sc2c1CCC(C(C)(C)C)C2 (centres undefined)	1.4	0.6%	5.62µM*	-0.2%	6.5%	0.4%
CCC(CCCO)CCC[C@H](C)CCC1OCCO1 (some centres undefined)	2.6	-0.5%	8.91µM*	17.1%	8.7%	-2.6%
COc1ccc(-n2c(SCC(=O)N3CCC(C)CC3)nc3c([nH]c4ccccc43)c2=O)cc1	x	x	11.5%	1.9%	x	-5.6%
COc1ccc(NC(=O)Nc2cccc3c2O[C@H](CN(C)C(=O)Nc2ccc(C(F)(F)F)cc2)[C@@H](C)CN([C@H](C)CO)C3=O)cc1	-2.4	1.8%	2.5%	0.4%	-13.2%	-2.1%
Cc1cccc(C)c1NC(=O)Cn1c(=O)n(Cc2ccccc2)c(=O)c2c(C)c(C(=O)N(C)C)sc21	x	x	-9.1%	24.4%	x	x

Source: PubChem
